# Test results as given in PubChem BioAssay (NCATS).
# Results filed as inconclusive are left out. Activity calls are given as the source filed them. The call rests on the fitted dose curve; in most records, active means well fitted curve in the direction sought with a large enough effect; inconclusive means small, poorly fitted or top-dose-only effect, or another doubt; inactive means no such curve, though single readings can be large; an effect the other way counts as inactive or inconclusive.
# Key:
# [1] = qHTS of pediatric cancer cell lines to identify multiple opportunities for drug repurposing: Primary screen for OHS-50 cells (AID 1347103); further: nearly all actives have a fitted effect of over 40% in size
# Summary of the method: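 Cells (500-1,000/well) rested 5 h, then received compounds for 48 h; metabolically active cells were measured by CellTiter-Glo luminescence. Final concentrations spanned up to 46 µM (MIPE, 11-point) or 0.59 nM-46 µM (NPC, 8-point) in primary screens, 11-point in follow-ups.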
# [2] = qHTS of pediatric cancer cell lines to identify multiple opportunities for drug repurposing: Primary screen for RD cells (AID 1347104); further: nearly all actives have a fitted effect of over 55% in size
# Summary of the method: (§1)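 CRCs from 8- or 11-point titrations (lowest final 0.59 nM NPC, 0.78 nM MIPE). Cell viability: CellTiter-Glo after 48 h incubation, 15 min room-temperature development, luminescence imaging.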
# [3] = qHTS of pediatric cancer cell lines to identify multiple opportunities for drug repurposing: Primary screen for control Hh wild type fibroblast cells (AID 1347106); further: nearly all actives have a fitted effect of over 55% in size
# Summary of the method: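 Cells (500-1,000/well) in growth media were settled 5 h at 37 degrees C, then given compounds for 48 h. Viability was read as CellTiter-Glo luminescence. Primary runs used MIPE at 11 points (0.78 nM-46 µM) and NPC at 8 points (0.59 nM-46 µM); follow-ups used 11 points.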
# [4] = qHTS of pediatric cancer cell lines to identify multiple opportunities for drug repurposing: Primary screen for Rh30 cells (AID 1347107); further: nearly all actives have a fitted effect of over 75% in size
# Summary of the method: (§2)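 Viability after 48 h compound treatment at 37C, 500-1,000 cells/well, read as ATP luminescence with CellTiter-Glo. Primary screens used 11-point (MIPE, 0.78 nM-46 µM) or 8-point (NPC, 0.59 nM-46 µM) final concentrations; follow-up screens used 11-point dilutions.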
# [5] = qHTS of pediatric cancer cell lines to identify multiple opportunities for drug repurposing: Primary screen for MG 63 (6-TG R) cells (AID 1347105); further: nearly all actives have a fitted effect of over 50% in size
# Summary of the method: as §1
# [6] = qHTS of pediatric cancer cell lines to identify multiple opportunities for drug repurposing: Primary screen for Rh41 cells (AID 1347108); further: nearly all actives have a fitted effect of over 70% in size
# Summary of the method: as §1
# [7] = qHTS of pediatric cancer cell lines to identify multiple opportunities for drug repurposing: Confirmatory screen for A673 cells (AID 1347110); further: nearly all actives have a fitted effect of over 65% in size
# Summary of the method: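 Cells plated at 500-1,000/well were treated five hours later with multi-point dilutions up to 46 µM final. After two days, CellTiter-Glo was added and luminescence read.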
# [8] = qHTS of pediatric cancer cell lines to identify multiple opportunities for drug repurposing: Confirmatory screen for DAOY cells (AID 1347114); further: nearly all actives have a fitted effect of over 65% in size
# Summary of the method: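 Viability measured as metabolically active cells via CellTiter-Glo luminescence following 48 hours of compound exposure, 11-point dilutions in confirmatory testing. 500-1,000 cells/well plated 5 hours before dosing; controls were DMSO and 2.3 µM bortezomib.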
# [9] = qHTS of pediatric cancer cell lines to identify multiple opportunities for drug repurposing: Confirmatory screen for MG 63 (6-TG R) cells (AID 1347119); further: nearly all actives have a fitted effect of over 55% in size
# Summary of the method: as §2
# [10] = qHTS of pediatric cancer cell lines to identify multiple opportunities for drug repurposing: Confirmatory screen for control Hh wild type fibroblast cells (AID 1347121); further: nearly all actives have a fitted effect of over 70% in size
# Summary of the method: as §2
# [11] = qHTS of pediatric cancer cell lines to identify multiple opportunities for drug repurposing: Confirmatory screen for U-2 OS cells (AID 1347122); further: nearly all actives have a fitted effect of over 65% in size
# Summary of the method: as §2
# [12] = qHTS of pediatric cancer cell lines to identify multiple opportunities for drug repurposing: Confirmatory screen for Rh41 cells (AID 1347123); further: nearly all actives have a fitted effect of over 60% in size
# Summary of the method: as §2
# [13] = qHTS of pediatric cancer cell lines to identify multiple opportunities for drug repurposing: Confirmatory screen for NB1643 cells (AID 1347109); further: nearly all actives have a fitted effect of over 45% in size
# Summary of the method: as §2
# [14] = qHTS of pediatric cancer cell lines to identify multiple opportunities for drug repurposing: Confirmatory screen for SK-N-MC cells (AID 1347111);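 further: cells exposed to compound for 48 h before the readout; nearly all actives have a fitted effect of over 70% in size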
# Summary of the method: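 SK-N-MC cells at 500-1,000 cells/well in growth media were pre-incubated 5 h, then exposed to compounds at 11-point dilutions for 48 h at 37 degrees C, 5% CO2. Viability was read as CellTiter-Glo luminescence.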
# [15] = qHTS of pediatric cancer cell lines to identify multiple opportunities for drug repurposing: Confirmatory screen for BT-12 cells (AID 1347112); further: nearly all actives have a fitted effect of over 55% in size
# Summary of the method: as §2
# [16] = qHTS of pediatric cancer cell lines to identify multiple opportunities for drug repurposing: Confirmatory screen for BT-37 cells (AID 1347117); further: nearly all actives have a fitted effect of over 55% in size
# Summary of the method: as §2
# [17] = qHTS of pediatric cancer cell lines to identify multiple opportunities for drug repurposing: Confirmatory screen for TC32 cells (AID 1347118); further: nearly all actives have a fitted effect of over 65% in size
# Summary of the method: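 Luminescent CellTiter-Glo read-out of metabolically active TC32 cells after 48 h compound exposure. Primary: MIPE 11-point, 0.78 nM–46 µM; NPC 8-point, 0.59 nM–46 µM. Confirmatory: 11-point dilutions.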
# [18] = qHTS of pediatric cancer cell lines to identify multiple opportunities for drug repurposing: Confirmatory screen for RD cells (AID 1347124)
# Summary of the method: as §2
# [19] = qHTS of pediatric cancer cell lines to identify multiple opportunities for drug repurposing: Confirmatory screen for Rh18 cells (AID 1347125); further: nearly all actives have a fitted effect of over 55% in size
# Summary of the method: as §2
# [20] = qHTS of pediatric cancer cell lines to identify multiple opportunities for drug repurposing: Confirmatory screen for NB-EBc1 cells (AID 1347115); further: nearly all actives have a fitted effect of over 45% in size
# Summary of the method: as §2
# Potency means the concentration at half of the fitted maximal effect.
Structure (SMILES),Potency [1],Potency [2],Potency [3],Potency [4],Potency [5],Potency [6],Potency [7],Potency [8],Potency [9],Potency [10],Potency [11],Potency [12],Potency [13],Potency [14],Potency [15],Potency [16],Potency [17],Potency [18],Potency [19],Potency [20]
CC(=CCCC1=CCC(C2=CC(=O)OC2O)OC1O)CCC1=C(C)CCCC1(C)C (configuration not stated),inactive,inactive,inactive,inactive,–,–,–,–,–,–,–,–,–,–,–,–,–,–,–,–
CCNC(=O)CC1N=C(c2ccc(Cl)cc2)c2cc(OC)ccc2-n2c(C)nnc21 (configuration not stated),21700 nM (active),5900 nM (active),inactive,–,–,–,–,–,–,–,–,–,–,–,–,–,–,–,–,–
COC1=CC(C)=C[C@@H](C)[C@@H](O)[C@@H](C)CC(C)=CC=C[C@H](OC)[C@H]([C@@H](C)[C@@H](O)[C@H](C)[C@@]2(O)C[C@@H](O)[C@H](C)[C@@H](C(C)C)O2)OC1=O,1.4 nM (active),1 nM (active),41.8 nM (active),–,5.9 nM (active),16600 nM (active),inactive,inactive,inactive,inactive,inactive,inactive,–,–,–,–,–,–,–,–
Cc1[nH]nc2ccc(-c3cncc(OC[C@@H](N)Cc4c[nH]c5ccccc45)c3)cc12,1530 nM (active),1480 nM (active),–,14800 nM (active),2350 nM (active),2640 nM (active),1470 nM (active),–,3290 nM (active),18500 nM (active),–,–,737 nM (active),1470 nM (active),4140 nM (active),1650 nM (active),2330 nM (active),inactive,4650 nM (active),–
COC[C@H]1OC(=O)c2coc3c2[C@@]1(C)C1=C(C3=O)[C@@H]2CC[C@H](O)[C@@]2(C)C[C@@H]1OC(C)=O,306 nM (active),14800 nM (active),inactive,–,1870 nM (active),11800 nM (active),–,–,–,–,–,–,–,–,–,–,–,–,–,–
c1ccc(CCCN2CCN(CCOC(c3ccccc3)c3ccccc3)CC2)cc1,21700 nM (active),29600 nM (active),inactive,–,–,–,–,–,–,–,–,–,–,–,–,–,–,–,–,–
COc1ccc(C(=O)c2c(C)n(CCN3CCOCC3)c3cc(I)ccc23)cc1,19300 nM (active),18700 nM (active),inactive,inactive,–,18700 nM (active),26100 nM (active),18500 nM (active),14700 nM (active),inactive,16500 nM (active),9270 nM (active),–,–,–,–,–,–,–,–
CC[C@@H]1[C@@H](C)O[C@@](O)([C@@H](C)[C@H](O)[C@H](C)[C@H]2OC(=O)C=CC=C[C@@H](C)[C@@H]([C@@H](C)[C@@H](O)[C@H](C)[C@@]3(O)C[C@H](O[C@H]4C[C@H](O)[C@H](O)[C@H](C)O4)[C@H](CC)[C@@H](C)O3)OC(=O)C=CC=C[C@@H]2C)C[C@H]1O[C@H]1C[C@H](O)[C@H](O)[C@H](C)O1,306 nM (active),264 nM (active),9350 nM (active),935 nM (active),590 nM (active),743 nM (active),–,–,–,inactive,inactive,–,inactive,inactive,inactive,inactive,inactive,inactive,inactive,–
COCC1(CO)C(=O)C2CCN1CC2 (configuration not stated),3850 nM (active),inactive,inactive,–,18700 nM (active),20900 nM (active),–,–,–,–,–,–,–,–,–,–,–,–,–,–
CC[C@H]1C=CC=CC[C@@H](C)[C@H](O)[C@@](C)(O)C(=O)[C@@H](C)[C@H](O)[C@@H](C)C(=O)[C@@H](C)[C@H](O)[C@@H](C)C=CC(=O)O[C@@H]2[C@@H](C)[C@H](CC1)O[C@]1(CC[C@H](C)[C@H](C[C@@H](C)O)O1)[C@H]2C,4.9 nM (active),23500 nM (active),inactive,inactive,–,–,–,3.7 nM (active),117 nM (active),117 nM (active),4.6 nM (active),–,–,233 nM (active),–,58.5 nM (active),1850 nM (active),4140 nM (active),inactive,208 nM (active)
CCOC(=O)c1c(C(C#N)=CN)c2ccc(Cl)c(Cl)c2n1C,inactive,inactive,inactive,–,–,–,–,–,–,–,–,–,–,–,–,–,–,–,–,–
CC=C(C)C(=O)O[C@H]1C(C)=C2[C@@H]3OC(=O)[C@@](C)(O)[C@@]3(O)[C@@H](OC(=O)CCC)C[C@](C)(OC(C)=O)[C@@H]2[C@@H]1OC(=O)CCCCCCC,17.2 nM (active),20.9 nM (active),–,1320 nM (active),118 nM (active),209 nM (active),inactive,inactive,inactive,inactive,inactive,inactive,inactive,inactive,–,inactive,inactive,inactive,inactive,inactive
CC(C)(O)C=CC(=O)[C@](C)(O)[C@H]1[C@H](O)C[C@]2(C)[C@@H]3CC=C4[C@@H](C=C(O)C(=O)C4(C)C)[C@]3(C)C(=O)C[C@@]12C,137 nM (active),166 nM (active),–,8330 nM (active),29.6 nM (active),469 nM (active),5220 nM (active),165 nM (active),117 nM (active),2610 nM (active),208 nM (active),208 nM (active),117 nM (active),147 nM (active),1310 nM (active),827 nM (active),827 nM (active),465 nM (active),147 nM (active),3290 nM (active)
Cc1ccccc1-n1c(Cn2cnc3c(N)ncnc32)nc2cccc(C)c2c1=O,61.1 nM (active),2350 nM (active),–,–,148 nM (active),590 nM (active),inactive,–,–,inactive,inactive,inactive,inactive,inactive,inactive,inactive,inactive,inactive,inactive,inactive
